This excerpt belongs to a sample that is enriched for hits.
ALOX12 inh = Primary qHTS assay for inhibitors of human arachidonate 12S-lipoxygenase (ALOX12): Round 2 | Polyunsaturated fatty acid lipoxygenase ALOX12 (Homo sapiens), P18054 | purified 12hLO, xylenol orange hydroperoxide absorbance | Potency, µM (series often up to 108 µM), for the others: at the highest dose activity change, negative = inhibition, usual class: inhibitors | 580,000 tested, 1.1% active; note: potency is the fitted concentration of half-maximal effect
Target sequence (P18054 whole entry, looked up): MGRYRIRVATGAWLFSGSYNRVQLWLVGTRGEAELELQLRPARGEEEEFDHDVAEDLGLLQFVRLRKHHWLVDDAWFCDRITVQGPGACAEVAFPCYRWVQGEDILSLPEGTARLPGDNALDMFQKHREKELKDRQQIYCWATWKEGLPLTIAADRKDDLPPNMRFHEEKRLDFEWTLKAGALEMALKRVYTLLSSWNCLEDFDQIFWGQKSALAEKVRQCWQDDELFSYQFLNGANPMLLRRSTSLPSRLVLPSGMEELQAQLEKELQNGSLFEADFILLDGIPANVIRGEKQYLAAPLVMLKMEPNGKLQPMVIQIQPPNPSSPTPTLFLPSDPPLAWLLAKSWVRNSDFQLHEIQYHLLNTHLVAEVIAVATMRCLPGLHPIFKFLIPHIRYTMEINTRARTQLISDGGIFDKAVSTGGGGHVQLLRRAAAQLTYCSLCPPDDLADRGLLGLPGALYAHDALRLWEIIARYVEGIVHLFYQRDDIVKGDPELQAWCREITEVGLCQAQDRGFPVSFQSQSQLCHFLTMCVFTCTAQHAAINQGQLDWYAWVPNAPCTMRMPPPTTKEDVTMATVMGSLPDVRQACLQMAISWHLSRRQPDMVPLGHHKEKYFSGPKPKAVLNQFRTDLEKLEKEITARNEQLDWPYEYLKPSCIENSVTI
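Purified human 12hLO at 150 nM in 25 mM Hepes, 0.01% Triton X-100, pH 7.0, preincubated 15 min at room temperature with compound. Reaction started with 40 uM arachidonic acid, 30 min at room temperature. Hydroperoxide measured by Fe-xylenol orange, 573/405 nm absorbance ratio.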
TDP1 cell CPT = qHTS for Inhibitors of human tyrosyl-DNA phosphodiesterase 1 (TDP1): qHTS in cells in presence of CPT | 420,000 tested, 12% active | chicken DT40 Tdp1-/-;hTDP1 cells + 20 nM CPT, ATP luminescence, 48 h | Potency, µM (series often up to 46.2 µM), without a hit: at the highest dose activity change, negative = growth inhibition, most hits filed as inhibitors; note: potency is the fitted concentration of half-maximal effect; nearly all actives have a fitted effect of over 55% in size
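Cell growth measured by CellTiter-Glo luminescence after a minimum 48 h, 37 C compound exposure with 20 nM CPT in Tdp1-knockout DT40 cells stably expressing hTDP1, seeded 400/well; qHTS titration format.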
HT1080-NT tox = qHTS for induction of synthetic lethality in tumor cells producing 2HG: qHTS for the HT-1080-NT fibrosarcoma cell line; HT-1080-NT fibrosarcoma viability, CellTiter-Glo ATP luminescence, 48 h; Potency, µM (highest dose often 46.1 µM), for the others: at the highest dose activity, negative = less viability, usual class: cytotoxic; 360,000 tested, 1.6% active;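 note: NT is the 2HG producing partner of a matched IDH1 knockdown line; potency is the fitted concentration of half-maximal effect; 0% = DMSO-treated cells and -100% = media-only wells without cells; nearly all actives have a fitted effect of over 55% in size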
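HT-1080-NT fibrosarcoma cells (2HG-overproducing), 750 cells/well in RPMI with 5% FBS, dosed after 2 h and incubated 48 h at 37C. CellTiter-Glo luminescence normalized to DMSO and no-cell wells; concentration-response curves fitted and classed.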
IL-1B inflam inh = qHTS for Inhibitors of Inflammasome Signaling: IL-1-beta AlphaLISA Primary Screen; THP-1 LPS/ATP IL-1B secretion, AlphaLISA, 16 h; stronger effect = lower value; activity change, % at 57.5 µM; 360,000 tested, 4.7% active; AID 743279, 2014; in the data active = activity change below about -50%; inconclusive = mostly about -30% to -49%
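THP-1 cells pretreated 1 hr with compounds (up to 57.5 uM final), then stimulated with LPS (250 ng/mL final) plus ATP (1.25 mM final); secreted IL-1B measured by AlphaLISA after 16 hr, decreased signal indicating inhibition.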
TDP1 cell noCPT = qHTS for Inhibitors of human tyrosyl-DNA phosphodiesterase 1 (TDP1): qHTS in cells in absence of CPT. DT40 Tdp1-/- hTDP1 cells, no CPT, ATP luminescence, 48 h. 420,000 tested, 15% active. Potency, µM (doses to about 46.2 µM), inactives show top-dose activity change, negative = growth inhibition, actives largely listed as inhibitors; note: potency is the fitted concentration of half-maximal effect; nearly all actives have a fitted effect of over 55% in size
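Stably hTDP1-transfected Tdp1-null chicken DT40 cells were treated with library compounds minus camptothecin and grown for at least 48 hr at 37 °C, after which cellular ATP was quantified by luminescence.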
HT1080 IDH1KD tx = qHTS for induction of synthetic lethality in tumor cells producing 2HG: qHTS for the HT-1080-IDH1KD cell line; HT-1080 IDH1 knockdown viability, ATP luminescence, 48 h; Potency, µM (series often up to 46.1 µM), for inactives: top-dose activity, negative = toxicity, actives largely listed as cytotoxic; 360,000 tested, 2% active;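 note: potency is the fitted concentration of half-maximal effect; 0% = DMSO wells and -100% = cell-free medium wells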
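IDH1KD HT-1080 cells, 750/well, RPMI + 5% FBS; compound pinned after 2 h settling; 48 h, 37 °C; CellTiter-Glo luminescence; % activity normalised to DMSO and no-cell wells; curves fitted, classed by r2 and efficacy.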
The depositor's hits bear a star; ? = inconclusive; . = no result given; [ ] = dose if it differs, or a comment. Unless noted, calls come from the whole dose curve; as a rule, active = well fitted curve in the direction sought with a large enough effect; inconclusive = small, poorly fitted or top-dose-only effect, or another doubt; inactive = no such curve, though single readings can be large; an effect the other way counts as inactive or inconclusive. Unless noted, % is set by controls: 0 for no effect and ±100 for the full control effect.

SMILES | ALOX12 inh | TDP1 cell CPT | HT1080-NT tox | IL-1B inflam inh | TDP1 cell noCPT | HT1080 IDH1KD tx
COCC(=O)N1CCN2C(=O)c3cc(-c4ccc(OC)cc4)ccc3NC(=O)[C@H]2C1 | 9%[176 µM] | . | . | . | . | .
COn1c(=O)c(-c2cccs2)[n+]([O-])c2ccccc21 | ? | 16µM* | 4% | 0 | 12µM* | 10%
CCNc1ncc2nc(-c3ccc(Cl)cc3)c(=O)n(-c3ccc(OC)cc3)c2n1 | 42% | ? | . | . | 13µM* | .
CN(C)c1ccc(CNC(=O)C2CCN(C(=O)c3ccc(-n4ccc5ccccc54)s3)CC2)cc1 | 1% | 21µM* | . | . | 21µM* | .
COC1CCC(C(=O)NCC2COc3ncncc3C(=O)N2Cc2ccccc2)CC1 (stereo unspecified) | 41%[176 µM] | . | . | . | . | .
COC(=O)CCC(C)C1CCC2C3CCC4CC(O)CCC4(C)C3=CC(=O)C12C (stereo unspecified) | 8% | ? | 19% | -53* | ? | -2%
Cc1ccc(CN2C(=O)C(Cc3ccccc3)Nc3ncnc(N4CCCCC4)c32)cc1 (stereo unspecified) | -15% | 18µM* | -1% | -19 | ? | -4%
CCOc1cccc(-c2cc(C(=O)O)c3cc(C)cc(C)c3n2)c1 | 0% | . | . | . | . | .
COC(=O)c1ccc(CNCC(=O)Nc2ccc(C(=O)OC)cc2)cc1 | 0% | ? | 0% | 19 | 10% | -2%
C/C(=N\NC(=S)NC(C)C)c1ccc(Cl)s1 | 45µM* | 15µM* | -1% | -9 | 5.8µM* | -18%
CNC(=O)c1cc[nH]c1C1CCCN(C(=O)CCc2c(C)n[nH]c2C)C1 (stereo unspecified) | -15% | . | . | . | . | .
CCOc1ccccc1NC(=O)C1CCCN(S(=O)(=O)c2ccc3c(c2)CCCN3C(C)=O)C1 (stereo unspecified) | 10% | 26µM* | -2% | -11 | 15µM* | -10%
C/C(=N\Nc1nc2ccccc2s1)c1ccc(Br)s1 | -20% | ? | ? | -103* | ? | ?
COc1cc(CNCc2ccccn2)ccc1OCc1ccccc1Cl | 3% | ? | -20% | -18 | ? | -23%
CCCCCCCNC1=CC(=O)CC(c2ccccc2)C1 (stereo unspecified) | -7% | 6.5µM* | ? | 63 | 5.8µM* | 16µM*
CCN(CC)c1c(C)nc2ccc(C(=O)Nc3cc(-c4ccccc4)ccc3OC)cn12 | 2% | ? | ? | ? | 18µM* | ?
COc1cccc(CNC(=O)C(=O)NCC(c2ccco2)S(=O)(=O)c2cccs2)c1 (stereo unspecified) | -24% | ? | . | . | ? | .
Cc1nn(CCC#N)c(N)c1C1(O)C(=O)Nc2c(Cl)cc(Cl)cc21 (stereo unspecified) | 9% | 16µM* | -10% | 134 | 3.7µM* | 0%
COC(=O)c1c(NS(=O)(=O)Cc2ccccc2)sc2c1CCCC2 | -6% | -10% | 2% | 36 | -2% | -3%
COc1ccc(-c2cc(=O)n(CCC#N)[nH]2)cc1 | 0% | ? | -10% | 6 | 23µM* | -13%
CCC(CO)NCc1sccc1C (stereo unspecified) | 319% | 7% | 12% | -2 | 13% | 11%
Cc1c(CCOC(=O)c2ccc([N+](=O)[O-])cc2)sc[n+]1CC(=O)c1ccccc1 | -17% | -23% | 12% | -22 | ? | 2%
O=C(CN1C(=O)c2cccnc2Oc2ccc(Cl)cc21)NC1CCCCCC1 | -1% | -14% | -3% | 0 | -1% | -13%
CCCCC(=O)N1CCN(c2nc3ccc(Br)cc3s2)CC1 | 6% | 16µM* | ? | -88* | 15µM* | ?
Cc1cc(C)c(OCCNC(=O)c2ccccc2Sc2ccccc2C#N)c(C)c1 | -12% | 18µM* | -24% | 0 | ? | -25%
SMILES | ALOX12 inh | TDP1 cell CPT | HT1080-NT tox | IL-1B inflam inh | TDP1 cell noCPT | HT1080 IDH1KD tx
Cc1cccc(/C=C2\CCC(=C3SCCCS3)C2=O)c1 | 0% | ? | -2% | -3 | 15µM* | -2%
O=C(CCC1CCCN(S(=O)(=O)c2ccccc2)C1)NC1CCS(=O)(=O)C1 (stereo unspecified) | 50% | . | . | . | . | .
COc1ccc(-c2cc(C(F)(F)F)nc(N3CCN(C)CC3)n2)cc1 | ? | ? | ? | -65* | 16µM* | ?
CC(Sc1ncnc2ccccc12)C(=O)NC1CCCC1 (stereo unspecified) | -5% | . | . | . | . | .
CCC(C)N1C(=O)S/C(=C/c2ccc3c(c2)n(C)c(=O)n3C)C1=O (stereo unspecified) | -6% | 23µM* | -24% | 0 | 23µM* | -27%
COc1ccc(C(CN)c2c[nH]c3ccccc23)cc1 (stereo unspecified) | 4% | . | . | . | . | .
CCN(CC(=O)Nc1ccc(NC(C)=O)cc1)C(=O)c1ccc(N(C)S(=O)(=O)c2ccc(C)cc2)cc1 | -10% | 26µM* | -20% | 9 | ? | -14%
COc1ccc(Cl)cc1-n1nnc(-c2nc(-c3cc(OC)c(OC)c(OC)c3)no2)c1C | 2% | . | . | . | . | .
COc1cc(C(=O)Nc2ccc3c(c2)ncn3C)cc(OC)c1OC | -1% | 4.1µM* | ? | 82 | 2.9µM* | ?
COc1cc2c(cc1OC)C(c1ccc(Br)cc1)N(C(=O)c1ccccc1C(=O)O)CC2 (stereo unspecified) | 310% | -18% | -5% | 48 | 23% | -10%
Cc1ccc(CNC(=O)c2ccc(N3CCCC3)c(NC(=O)Nc3ccc(C)cc3)c2)cc1 | 2% | 15µM* | . | . | 23µM* | .
OC(CNc1ccccc1)COc1ccc(OCC(O)CNc2ccccc2)cc1 (stereo unspecified) | -3% | 13µM* | 21µM* | -51* | 8.2µM* | 21µM*
O=C(C[C@H]1CC[C@@H]2[C@H](COC[C@@H](O)CN2Cc2ccc(Cl)cc2)O1)NCCc1ccccc1 | ? | -28% | -2% | -11 | ? | -1%
O=c1cc(CN2CCN(c3ccccc3)CC2)c2cc(O)c(-c3ccccc3)cc2o1 | -13% | 5.8µM* | -2% | 24 | 10µM* | -3%[9.24 µM]
